Assay results taken from PubChem BioAssay (NCATS).
Records with an inconclusive call do not appear. Entries that show only a call come without a potency. Activity calls are given as the source filed them. Calls come from the whole dose curve; as a rule, active = well fitted inhibition curve with a large enough effect; inconclusive = small, poorly fitted or top-dose-only effect; inactive = flat fitted curve, though single readings scatter.

test: P-glycoprotein substrates identified in KB-8-5-11 adenocarcinoma cell line, qHTS therapeutic library screen (AID 1346987); conditions: KB-8-5-11 (P-gp overexpressing) viability, CellTiter-Glo, 72 h; series mostly up to 44.5 µM; note: nearly all actives have a fitted effect of over 65% in size
Method in brief: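 KB-8-5-11: colchicine-selected sub-line of KB-3-1 over-expressing P-gp; assay medium lacked colchicine. 72 h drug exposure at 37 degree C, CellTiter-Glo.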
Potency is the fitted concentration of half-maximal effect.

Compound | Potency
CC(C)=CCCC1(C)C2CCC1(C)C(O)C2 (stereo not given) | inactive
Cc1nc2c(C(F)(F)F)cccc2nc1-c1ccc(-c2cccc(S(C)(=O)=O)c2)cc1 | inactive
C#CCCCn1cc(-c2cccc3c2N[C@H](C)CC(=O)N3)cn1 | 1.46 µM (active)
NC(=O)c1cccc2[nH]c(-c3ccc(C4CCCN4)cc3F)nc12 (stereo not given) | inactive
COc1ccc2nccc(C(=O)CC[C@@H]3CCN(CC#Cc4cc(F)cc(F)c4F)C[C@@H]3C(=O)O)c2c1 | inactive
Cc1ccc(CNc2ncnc3ccc(-c4ccc(CO)o4)cc23)o1 | inactive
CCOC(=O)Nc1ccc2c(c1)N(C(=O)CN(C)C)c1ccccc1CC2 | inactive
C=C1C(=O)O[C@@H]2/C=C(\CO)CC/C=C(\CO)[C@H](OC(C)=O)C(OC(=O)C(C)CC)C12 (stereo not given in full) | inactive
O=c1[nH]cnc2[nH]cc(CN3CCCCC3)c12 | inactive
COCCNCc1ccc(-c2cc3nccc(Oc4ccc(NC(=O)C5(C(=O)Nc6ccc(F)cc6)CC5)cc4F)c3s2)nc1 | 4.61 µM (active)
C[C@@H]1O[C@@H](O[C@H]2[C@@H]3C=CO[C@@H](O[C@@H]4O[C@H](CO)[C@@H](O)[C@H](O)[C@H]4O)[C@@H]3[C@@]3(CO)O[C@@H]23)[C@H](O)[C@H](OC(=O)/C=C/c2ccccc2)[C@H]1O | inactive
CC(=O)O[C@@H]1C[C@@]23C[C@@]24CC[C@H](O[C@@H]2OC[C@H](O)[C@H](O)[C@H]2O)C(C)(C)[C@@H]4CC[C@H]3[C@]2(C)[C@@H](O)C34O[C@H](C[C@@H](C)[C@@H]3[C@@]12C)[C@@H](C(C)(C)O)O4 | inactive
COc1ccc2c(c1O[C@H]1CCNC1)CCC2 | inactive
Cc1c(C2=CCN(C(=O)N(C)C(C)C)CC2)nnn1-c1cccnc1F | inactive
CCCCCC(O)/C=C/C=O (stereo not given) | inactive
